# Out of some 330,000 compounds screened, about 4,600 (1.4%) were called active. Many of the other results were omitted from the sample, so actives are more common in it than they were. Unmarked numbers belong to inactive results.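 Rule for the calls: active = inhibition of 40% or more at the single tested concentration; inactive = the rest.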
# Experiment: growth inhibitors of isogenic TIM10 control yeast, primary screen, counter-screen for tim10-1 yeast inhibitor project, luminescence, uHTS (AID 463195);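 note: wild-type TIM10 isogenic control strain grown at permissive 25 °C; 0% = DMSO yeast wells and 100% = minimal medium wells without yeast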
# Conditions: S. cerevisiae TIM10 strain growth, BacTiter-Glo luminescence, 24 h; at 10 µM; active compounds read high
row,SMILES,inhibition
1,CCn1c(=O)c([N+](=O)[O-])c(NCc2ccc3c(c2)OCO3)c2ccccc21,15.2%
2,CC1CN(C(=S)Nc2ccc(S(N)(=O)=O)cc2)CC(C)O1 (configuration not stated),2.19%
3,COc1ccc(OC)c2sc(NC(=O)C3COc4ccccc4O3)nc12 (configuration not stated),43.3% (active)
4,O=C(COc1ccccc1Cl)Nc1ccccc1C(=O)NC1CC1,4.12%
5,O=C(COC(=O)C1CCCO1)Nc1nc(-c2ccc(F)cc2)cs1 (configuration not stated),2.65%
6,Cc1ccc(Cl)cc1NC(=O)C1CCCN(c2cnccn2)C1 (configuration not stated),5.02%
7,COc1cc2ccccc2cc1C(=O)N1CCOCC1,5.86%
8,O=C(NCCN1C(=O)S/C(=C\c2cccnc2)C1=O)c1ccc(S(=O)(=O)N2CCCC2)cc1,2.86%
9,CC(C)(C)n1ncc2c(=O)n(Cc3c(Cl)cccc3Br)cnc21,5.55%
10,COC(=O)CNC(=O)c1cc(-c2ccncc2)nc2ccccc12,-9.97%
11,Cc1nn(Cc2ccc(F)cc2)c(C)c1NC(=O)c1cccnc1Cl,-10.4%
12,Cc1c(NC(=O)C(C)OC(=O)c2c3c(nc4ccccc24)CCC(C)C3)c(=O)n(-c2ccccc2)n1C (configuration not stated),-6.65%
13,O=C(Nc1cccnc1Cl)c1cc(-c2ccccc2O)on1,3.29%
14,COc1ccc(/C=N/Nc2ccccc2C(=O)O)cc1,13.9%
15,COc1ccc(OC)c(C(=O)c2ccc(C(=O)N3CCN(Cc4csc(C)n4)CC3)cc2)c1,-9.33%
16,O=C(NC(=O)c1ccccc1N1CCCCC1)Nc1ccc(Br)cc1,14.8%
17,S=C(NCCCc1ccccc1)Nc1ccc(Br)cc1,43.1% (active)
18,Cc1cc(N=Nc2ccc3ccccc3c2)ccc1O,74.2% (active)
19,COc1ccc(NC(=O)/C(C#N)=C\c2cc(OC)c(OCc3ccc(C(=O)O)cc3)cc2Br)cc1,26.4%

row,SMILES,inhibition
1,CN(CC(=O)Nc1ccccc1C(F)(F)F)C(=O)Cc1ccccc1F,12.1%
2,Cc1ccc(/C=C/C(=O)OCC(=O)NCc2ccc(Cl)cc2)o1,-3.46%
3,CCN(CC)CCN(C(=O)c1ccc(S(=O)(=O)N2CCOCC2)cc1)c1nc2cc3c(cc2s1)OCCO3,41% (active)
4,S=c1[nH]nc2c3c4c(sc3ncn12)CCCC4,29.6%
5,CC1CCC(NC(=O)C2c3ccccc3C(=O)N2Cc2ccc3c(c2)OCO3)CC1 (configuration not stated),0.084%
6,COc1ccc(NC(=O)C2COc3ccccc3O2)cc1 (configuration not stated),-1.21%
7,Cc1cc(=O)n2nc(N3CCCC(C(=O)N4CCN(C)CC4)C3)sc2n1 (configuration not stated),2.79%
8,CCc1ccc2nc(N(CCCN(C)C)C(=O)c3ccc4c(c3)OCCO4)sc2c1,13.5%
9,Cc1oc2c(c1C(=O)N1CCOCC1)C(=O)c1ccccc1C2=O,46.1% (active)
10,CCn1c(CSCc2c(Cl)cccc2Cl)n[nH]c1=S,53.7% (active)
11,COc1ccc(CNc2ncnc3ccccc23)cc1,2.62%
12,CN(/N=C/c1ccccc1)C(=S)c1ccccc1,-6.07%
13,O=C(Cn1nnc2ccccc2c1=O)NCc1ccc(Cl)cc1,-13.1%
14,CCN1CCN(c2ccc(NC(=O)c3cnccn3)cc2)CC1,-4.6%
15,COc1ccccc1NC(=O)CSc1nnc(Cn2nnc(-c3ccccc3)n2)n1-c1ccccc1,6.08%
16,O=C(NCCc1ccc(F)cc1)c1ccc(S(=O)(=O)N2CCCCC2)cc1,41.7% (active)
17,Cc1cc(C)cc(NC(=O)Cn2cnc3c(nnn3Cc3ccc(F)cc3)c2=O)c1,-9.34%
18,Cc1cccc(N=Nc2c(O)[nH]c3ccc(F)cc23)c1,45% (active)

# Reference: PubChem BioAssay AID463195 (Sanford-Burnham Center for Chemical Genomics, 2010)
